# Assay results as given in PubChem BioAssay (NCATS).
# Values joined by “and” are separate entries in the source; they are usually repeats but may differ in a detail not shown here. Identical values can stand only once. Inconclusive results are not listed. Where a call stands in place of a potency, no number is given. Some structures have more than one record in an assay (separate samples or runs), and their calls can disagree. Active and inactive are the calls of the source. Calls come from the whole dose curve; as a rule, active = well fitted curve in the direction sought with a large enough effect; inconclusive = small, poorly fitted or top-dose-only effect, or another doubt; inactive = no such curve, though single readings can be large; an effect the other way counts as inactive or inconclusive.
# Key:
# MKL-1 = experiment: qHTS assay to identify novel small-molecules to repurpose for Merkel cell carcinoma treatment (AID 1296009); settings: MCC and control cell lines, CellTiter-Glo viability, 72 h; series mostly up to 46 µM; note: nearly all actives have a fitted effect of over 60% in size
# Summary of the method: (§1)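 Cells exposed to NPC (8-point) and MIPE (11-point) compound dilutions for 72 hr at 37 degree celsius; viability read by CellTiter-Glo luminescence, normalized to no-cell and DMSO in-plate controls.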
# MKL-2 = experiment: as above; settings: MCC and control cell lines, CellTiter-Glo viability, 72 h; series mostly up to 46 µM
# Summary of the method: as §1
# UISO = experiment: as above; settings: MCC and control cell lines, CellTiter-Glo viability, 72 h; series mostly up to 46 µM
# Summary of the method: as §1
# WaGa = experiment: as above; settings: MCC and control cell lines, CellTiter-Glo viability, 72 h; series mostly up to 46 µM
# Summary of the method: as §1
# C33A = experiment: Primary qHTS to identify gynecologic anti-cancer compounds using libraries of approved drugs and bioactive compounds (AID 1345084); settings: Gynecologic cancer cell panel viability, ATPlite luminescence, 48 h; series mostly up to 57.5 µM; note: nearly all actives have a fitted effect of over 55% in size
# Summary of the method: (§2)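 Cells, 1,000 per well, plated 16 h, then exposed 48 h at 37 C to compounds. Viability by ATPlite luminescence after 15 min at room temperature.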
# CASKI = experiment: as above; settings: Gynecologic cancer cell panel viability, ATPlite luminescence, 48 h; series mostly up to 57.5 µM
# Summary of the method: as §2
# Es-2 = experiment: as above; settings: Gynecologic cancer cell panel viability, ATPlite luminescence, 48 h; series mostly up to 57.5 µM
# Summary of the method: as §2
# HeLa = experiment: as above; settings: Gynecologic cancer cell panel viability, ATPlite luminescence, 48 h; series mostly up to 57.5 µM
# Summary of the method: as §2
# Hek293T = experiment: as above; settings: Gynecologic cancer cell panel viability, ATPlite luminescence, 48 h, control line for the selectivity index; series mostly up to 57.5 µM
# Summary of the method: as §2
# JEG-3 = experiment: as above; settings: Gynecologic cancer cell panel viability, ATPlite luminescence, 48 h; series mostly up to 57.5 µM
# Summary of the method: as §2
# OV90 = experiment: as above; settings: Gynecologic cancer cell panel viability, ATPlite luminescence, 48 h; series mostly up to 57.5 µM
# Summary of the method: as §2
# PA-1 = experiment: as above; settings: Gynecologic cancer cell panel viability, ATPlite luminescence, 48 h; series mostly up to 57.5 µM
# Summary of the method: as §2
# SKOV3 = experiment: as above; settings: Gynecologic cancer cell panel viability, ATPlite luminescence, 48 h; series mostly up to 57.5 µM
# Summary of the method: as §2
# Tov-21-G = experiment: as above; settings: Gynecologic cancer cell panel viability, ATPlite luminescence, 48 h; series mostly up to 57.5 µM
# Summary of the method: as §2
# Tov112D = experiment: as above; settings: Gynecologic cancer cell panel viability, ATPlite luminescence, 48 h; series mostly up to 57.5 µM
# Summary of the method: as §2
# [1] = Drug repurposing screens with cells derived from glioblastoma tumor samples (AID 1345199); settings: GBM patient neurospheres viability, ATP luminescence, 48 h; note: nearly all actives have a fitted effect of over 40% in size
# Summary of the method: (§3)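 Four patient lines of CD133+ GBM neurospheres were screened at several concentrations; hits were retested in those lines plus three slower-growing GBM lines, using 48-hour treatment and ATP-based viability.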
# CAOV3 = experiment: Primary qHTS to identify gynecologic anti-cancer compounds using libraries of approved drugs and bioactive compounds (AID 1345084); settings: Gynecologic cancer cell panel viability, ATPlite luminescence, 48 h; series mostly up to 57.5 µM; note: nearly all actives have a fitted effect of over 55% in size
# Summary of the method: as §2
# astro = experiment: Drug repurposing screens with cells derived from glioblastoma tumor samples (AID 1345199); settings: viability, ATP luminescence, 48 h; series mostly up to 45.9 µM; note: nearly all actives have a fitted effect of over 40% in size
# Summary of the method: as §3
# [2] = at 45.9 µM (top of the series), tumour line B
# [3] = at 45.9 µM (top of the series), tumour line D
# [4] = at 46.1 µM (top of the series), tumour line C
# [5] = at 46 µM (top of the series), tumour line A
# [6] = at 20 µM (top of the series), tumour line C
# [7] = at 21.2 µM (top of the series), tumour line B
# [8] = at 21.2 µM (top of the series), tumour line D
# Potency is the fitted concentration of half-maximal effect.
smiles,measurement,setting,value
CC(C)NCC(O)COc1ccc(CCOCC2CC2)cc1 (stereo not given),Potency,MKL-1,inactive
same,Potency,MKL-2,inactive
same,Potency,UISO,inactive
same,Potency,WaGa,inactive
same,Potency,C33A,inactive
same,Potency,CASKI,inactive
same,Potency,Es-2,inactive
same,Potency,HeLa,inactive
same,Potency,Hek293T,inactive
same,Potency,JEG-3,inactive
same,Potency,OV90,inactive
same,Potency,PA-1,inactive
same,Potency,SKOV3,inactive
same,Potency,Tov-21-G,inactive
same,Potency,Tov112D,inactive
same,"activity, negative = cell killing",[1]; [2],-17.4% (inactive)
same,"activity, negative = cell killing",[1]; [3],-21.3% (inactive)
same,"activity, negative = cell killing",[1]; [4],-27.5% (inactive)
same,Potency,[1]; tumour line A,17.8 µM (active)
CN1C2CCC1CC(OC(=O)C(CO)c1ccccc1)C2 (stereo not given),Potency,MKL-1,inactive
same,Potency,MKL-2,inactive
same,Potency,UISO,inactive
same,Potency,WaGa,inactive
NC(=O)NO,Potency,MKL-1,inactive
same,Potency,MKL-2,inactive and 372 nM (active)
same,Potency,UISO,inactive and 4.69 µM (active)
same,Potency,WaGa,inactive
same,Potency,C33A,inactive
same,Potency,CAOV3,inactive
same,Potency,CASKI,inactive
same,Potency,Es-2,inactive
same,Potency,HeLa,inactive
same,Potency,Hek293T,inactive
same,Potency,JEG-3,inactive
same,Potency,OV90,inactive
same,Potency,PA-1,inactive
same,Potency,SKOV3,inactive
same,Potency,Tov-21-G,inactive
same,Potency,Tov112D,inactive
same,"activity, negative = cell killing",[1]; [2],-13.8% (inactive)
same,"activity, negative = cell killing",[1]; [3],-5.79% (inactive)
same,"activity, negative = cell killing",[1]; [5],-19.1% (inactive)
same,"activity, negative = cell killing",[1]; [4],-11.2% (inactive)
COc1nc(C)nc(Cl)c1NC1=NCCN1,Potency,MKL-1,inactive
same,Potency,MKL-2,inactive
same,Potency,UISO,inactive
same,Potency,WaGa,inactive
same,Potency,C33A,inactive
same,Potency,CASKI,inactive
same,Potency,Es-2,inactive
same,Potency,HeLa,inactive
same,Potency,Hek293T,inactive
same,Potency,JEG-3,inactive
same,Potency,OV90,inactive
same,Potency,PA-1,inactive
same,Potency,SKOV3,inactive
same,Potency,Tov-21-G,inactive
same,Potency,Tov112D,inactive
same,"activity, negative = cell killing",[1]; [6],-9.78% (inactive)
same,"activity, negative = cell killing",[1]; [7],-2.98% (inactive)
same,"activity, negative = cell killing",[1]; [8],12.8% (inactive)
same,"activity, negative = cell killing","[1]; at 21.3 µM (top of the series), tumour line A",-26.5% (inactive)
O=c1c(O)c(-c2ccc(O)c(O)c2)oc2cc(O)cc(O)c12,Potency,MKL-1,inactive
same,Potency,MKL-2,inactive
same,Potency,UISO,inactive
same,Potency,WaGa,inactive
same,Potency,C33A,inactive
same,Potency,CAOV3,inactive
same,Potency,CASKI,inactive
same,Potency,Es-2,inactive
same,Potency,HeLa,15.8 µM (active)
same,Potency,Hek293T,inactive
same,Potency,JEG-3,inactive
same,Potency,SKOV3,inactive
same,Potency,Tov-21-G,inactive
CN1C(C(=O)Nc2ccccn2)=C(O)c2ccccc2S1(=O)=O,Potency,MKL-1,inactive and 10.5 µM (active)
same,Potency,MKL-2,inactive
same,Potency,UISO,inactive
same,Potency,WaGa,inactive and 16.6 µM (active)
same,Potency,C33A,inactive
same,Potency,CAOV3,inactive
same,Potency,CASKI,inactive
same,Potency,Es-2,inactive
same,Potency,HeLa,inactive
same,Potency,Hek293T,inactive
same,Potency,JEG-3,inactive
same,Potency,OV90,inactive
same,Potency,PA-1,inactive
same,Potency,Tov-21-G,inactive
same,Potency,Tov112D,inactive
same,"activity, negative = cell killing",[1]; [6],-3.14% (inactive)
same,"activity, negative = cell killing",[1]; [7],-6.49% (inactive)
same,"activity, negative = cell killing",[1]; [8],0.702% (inactive)
same,Potency,astro,inactive
COc1ccccc1OCCNCC(O)COc1cccc2[nH]c3ccccc3c12 (stereo not given),Potency,MKL-1,inactive
same,Potency,MKL-2,16.8 µM (active)
same,Potency,UISO,inactive
same,Potency,WaGa,inactive
same,Potency,C33A,inactive
same,Potency,CAOV3,inactive
same,Potency,Es-2,inactive
same,Potency,HeLa,inactive
same,Potency,PA-1,inactive
same,Potency,SKOV3,inactive
same,Potency,Tov-21-G,inactive
same,Potency,Tov112D,inactive
same,"activity, negative = cell killing",[1]; [4],3.12% (inactive)
same,Potency,[1]; tumour line A,11.2 µM (active)
O=C(c1ccc(OCCN2CCCCC2)cc1)c1c(-c2ccc(O)cc2)sc2cc(O)ccc12,Potency,MKL-1,inactive
same,Potency,MKL-2,15 µM (active)
same,Potency,UISO,inactive
same,Potency,WaGa,inactive
same,Potency,C33A,inactive
same,Potency,CAOV3,inactive
same,Potency,CASKI,inactive
same,Potency,Es-2,inactive
same,Potency,HeLa,inactive
same,Potency,Hek293T,inactive
same,Potency,JEG-3,inactive
same,Potency,OV90,inactive
same,Potency,Tov-21-G,inactive
same,Potency,Tov112D,inactive
Cc1ccc(-c2cc(C(F)(F)F)nn2-c2ccc(S(N)(=O)=O)cc2)cc1,Potency,MKL-1,inactive
same,Potency,MKL-2,inactive
same,Potency,UISO,inactive
same,Potency,WaGa,inactive
same,Potency,C33A,inactive
same,Potency,CASKI,inactive
same,Potency,Es-2,inactive
same,Potency,HeLa,inactive
same,Potency,Hek293T,inactive
same,Potency,JEG-3,inactive
same,Potency,OV90,inactive
same,Potency,PA-1,inactive
same,Potency,SKOV3,inactive
same,Potency,Tov-21-G,inactive
same,Potency,Tov112D,inactive
same,"activity, negative = cell killing",[1]; [2],2.4% (inactive)
same,"activity, negative = cell killing",[1]; [4],15.9% (inactive)
same,Potency,[1]; tumour line A,8.91 µM (active)
N[C@@H](Cc1c[nH]c2ccc(O)cc12)C(=O)O,Potency,MKL-1,inactive
same,Potency,MKL-2,inactive
same,Potency,C33A,inactive
same,Potency,CASKI,inactive
same,Potency,Es-2,inactive
same,Potency,HeLa,inactive
same,Potency,Hek293T,inactive
same,Potency,JEG-3,inactive
same,Potency,PA-1,inactive
same,Potency,SKOV3,inactive
same,Potency,Tov-21-G,inactive
same,Potency,Tov112D,inactive
same,"activity, negative = cell killing",[1]; [2],-15.2% (inactive)
same,"activity, negative = cell killing",[1]; [3],-5.01% (inactive)
same,"activity, negative = cell killing",[1]; [5],-33.5% (inactive)
same,"activity, negative = cell killing",[1]; [4],-4.77% (inactive)
same,Potency,astro,inactive
CN1CCN2c3ccccc3Cc3ccccc3C2C1 (stereo not given),Potency,Es-2,inactive
same,Potency,HeLa,inactive
same,Potency,JEG-3,inactive
same,"activity, negative = cell killing",[1]; [4],-2.24% (inactive)
same,Potency,[1]; tumour line A,11.2 µM (active)
same,Potency,[1]; tumour line D,20 µM (active)
same,Potency,astro,20 µM (active)
O=c1[nH]cc(F)c(=O)[nH]1,Potency,MKL-1,inactive
same,Potency,MKL-2,inactive
same,Potency,WaGa,10.5 µM (active)
same,Potency,CAOV3,inactive
same,Potency,CASKI,inactive
same,Potency,Es-2,inactive
same,Potency,HeLa,inactive
same,Potency,Hek293T,inactive
same,Potency,OV90,inactive
same,Potency,SKOV3,inactive
same,Potency,Tov112D,inactive
same,"activity, negative = cell killing",[1]; [2],-26.1% (inactive)
same,"activity, negative = cell killing",[1]; [5],-11.3% (inactive)
same,"activity, negative = cell killing",[1]; [4],-29.9% (inactive)
CCC1(c2ccccc2)C(=O)NCNC1=O,Potency,C33A,inactive
same,Potency,CASKI,inactive
same,Potency,Es-2,inactive
same,Potency,HeLa,inactive
same,Potency,Hek293T,inactive
same,Potency,JEG-3,inactive
same,Potency,OV90,inactive
same,Potency,PA-1,inactive
same,Potency,SKOV3,inactive
same,Potency,Tov-21-G,inactive
same,Potency,Tov112D,inactive
same,"activity, negative = cell killing",[1]; [2],-7.45% (inactive)
same,"activity, negative = cell killing",[1]; [3],9.05% (inactive)
same,"activity, negative = cell killing",[1]; [5],-15.2% (inactive)
same,"activity, negative = cell killing",[1]; [4],-6.01% (inactive)
same,Potency,astro,inactive
Clc1ccccc1C(c1ccccc1)(c1ccccc1)n1ccnc1,Potency,MKL-1,inactive
same,Potency,MKL-2,inactive
same,Potency,UISO,inactive
same,Potency,WaGa,23.7 µM (active) and inactive
same,Potency,CAOV3,inactive
same,Potency,CASKI,inactive
same,Potency,Es-2,inactive
same,Potency,HeLa,inactive
same,Potency,JEG-3,inactive
same,Potency,SKOV3,inactive
same,Potency,Tov-21-G,inactive
same,Potency,Tov112D,inactive
same,"activity, negative = cell killing",[1]; [6],1.49% (inactive)
same,Potency,[1]; tumour line A,11.2 µM (active)
same,Potency,astro,inactive
CC(CCc1ccc(O)cc1)NCCc1ccc(O)c(O)c1 (stereo not given),Potency,MKL-1,7.5 µM (active)
same,Potency,MKL-2,23.5 µM (active) and 11.9 µM (active)
same,Potency,WaGa,inactive
same,Potency,C33A,inactive
same,Potency,CAOV3,inactive
same,Potency,CASKI,inactive
same,Potency,Es-2,inactive
same,Potency,HeLa,inactive
same,Potency,Hek293T,inactive
same,Potency,JEG-3,inactive
same,Potency,OV90,inactive
same,Potency,Tov-21-G,inactive
same,Potency,Tov112D,inactive
same,"activity, negative = cell killing",[1]; [4],5.45% (inactive)
same,Potency,[1]; tumour line A,28.2 µM (active)
same,Potency,[1]; tumour line B,31.6 µM (active)
